Bioassay records: PubChem, The Scripps Research Institute Molecular Screening Center
FBW7 activator = FBW7 E3 ligase activators, primary screen, biochemical, AlphaScreen, human; 650,000 tested, 0.13% active; AlphaScreen FBW7–phospho-cyclin E peptide binding, activator screen; AID 1259310, 2017; normalized activity (activation), % at 26.1 µM; F-box/WD repeat-containing protein 7 (Homo sapiens), Q969H0; in the data active = normalized activity above about 1.9%;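 note: purified mutant Fbw7 with reduced substrate affinity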
MITF inh = MITF inhibitors, primary screen, biochemical, AlphaScreen, human; Microphthalmia-associated transcription factor (Homo sapiens), O75030; AlphaScreen MITF homodimerization, bead proximity signal; inhibition, % at 2.6 µM; 650,000 tested, 0.91% active; in the data active = inhibition above about 50%
Target sequence (O75030 whole entry, looked up): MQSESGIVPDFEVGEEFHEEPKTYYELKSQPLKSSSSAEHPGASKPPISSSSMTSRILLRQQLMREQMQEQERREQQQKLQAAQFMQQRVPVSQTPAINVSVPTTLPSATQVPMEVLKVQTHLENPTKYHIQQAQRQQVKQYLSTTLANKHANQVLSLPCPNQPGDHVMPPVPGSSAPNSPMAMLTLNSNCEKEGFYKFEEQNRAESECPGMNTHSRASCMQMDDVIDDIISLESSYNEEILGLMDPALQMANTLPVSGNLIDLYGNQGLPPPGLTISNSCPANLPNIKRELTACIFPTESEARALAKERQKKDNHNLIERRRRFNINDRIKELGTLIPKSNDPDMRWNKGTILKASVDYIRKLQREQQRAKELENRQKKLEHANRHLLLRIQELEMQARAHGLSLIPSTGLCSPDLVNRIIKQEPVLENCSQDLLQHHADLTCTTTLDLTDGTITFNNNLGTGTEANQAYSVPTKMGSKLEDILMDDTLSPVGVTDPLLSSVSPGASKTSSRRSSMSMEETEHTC
TEAD-YAP inh = TEAD-YAP interaction inhibition, primary screen, TEAD-YAP interaction inhibitor project, luminescence, HEK-TIYL cells; inhibition, % at 9.12 µM; 640,000 tested, 1.4% active; TEAD-Gal4/YAP UAS-luciferase luminescence; AID 1259422, 2018; in the data active = inhibition above about 32%
GPR151 activ = activators of human GPR151, primary screen, cell-based, PathHunter beta-arrestin, luminescence. G-protein coupled receptor 151 (Homo sapiens), Q8TDV0. PathHunter beta-arrestin GPR151 cells. activation, % at 11.2 µM. 650,000 tested, 1% active; in the data active = activation above about 4.9%
Numbers stand for hits; n = inactive. Shown are actives, neighbours in structure and some others; about 3.5% of the full set was active somewhere.

SMILES | FBW7 activator | MITF inh | TEAD-YAP inh | GPR151 activ
Cc1ccc(C)c(OCC(=O)N/N=C\c2ccccc2F)c1 | n | n | n | n
OCCn1c(Cc2ccccc2)nc2ccccc21 | n | n | 98 | n
O=S(=O)(C[n+]1sc(N(c2ccccc2)c2ccccc2)nc1-c1ccccc1)c1ccccc1 | n | n | n | n
COc1ccc(C2=CC(c3cccc4ccccc34)n3nnnc3N2)cc1 (centres undefined) | n | n | n | n
CCCCNc1ccc([N+](=O)[O-])cc1C(=O)N(C)c1ccccc1 | n | n | n | n
S=C(NCc1ccccc1)N/N=C/c1ccccn1 | n | 52 | 89 | n
O=C(c1cccnc1)N1CCN(Cc2ccc3ccccc3c2)CC1 | n | n | n | n
Oc1ccc(-c2cnn3c(NCc4cccs4)ccnc23)cc1 | n | n | 82 | n
CCOc1ccc(NC(=O)c2ccc(F)c(S(=O)(=O)N3CCN(c4ccccc4)CC3)c2)cc1 | n | n | 37 | n
COc1ccc(CCNc2nc(Nc3ccc(N4CCOCC4)cc3)nc3nc[nH]c23)cc1 | n | n | 49 | n
CCOC(=O)c1ccc(NC(=O)CN2C(=O)CC(C)(C)S(=O)(=O)c3ccccc32)cc1 | 5.2 | n | n | n
O=C(c1ccc2c(=O)n(-c3ccccc3)c(=S)[nH]c2c1)N1CCOCC1 | n | n | n | n
CC1CCN(c2nc(-c3ccc(C(C)(C)C)cc3)nc3ccccc23)CC1 | n | n | 49.4 | n
Cc1c(/C=C2/N=C(c3cccc([N+](=O)[O-])c3)OC2=O)cc(C#N)n1C | n | n | n | n
CC1CCN(C(=O)CSc2ncccc2-c2nc3ccccc3[nH]2)CC1 | n | n | 49 | n
OCCCNc1ccc2ncc(-c3ccccc3F)n2n1 | n | n | 56 | n
Cc1nc2sc3c(c2c(=O)n1/N=C/c1cccc([N+](=O)[O-])c1O)CCCC3 | n | n | n | n
C[C@@H](N)c1ccc(C(=O)Nc2ccncc2)cc1 | n | n | 50.0 | n
Cc1cccc(OC(=O)c2nc(S(C)(=O)=O)ncc2Cl)c1C | n | n | 56.3 | n
O=C1CCCc2c1cc(C(=O)NCc1ccccc1)c(=O)n2-c1ccc(Cl)cc1 | n | n | n | n
Oc1c(C(Nc2ccccn2)c2cccc(F)c2)ccc2cccnc12 (centres undefined) | n | n | n | n
COc1ccc(-c2cc(NCc3cccc(C(F)(F)F)c3)nc(N)n2)cn1 | n | n | 46 | n
O=C(O)/C=C\C(=O)Nc1ccc(Br)cc1 | n | n | n | n
COc1ccc2c(c1)C(=NN=C(N)N)c1cc(OC)ccc1-2 | n | n | 59 | n
Fc1ccc(-c2csc3ncnc(NCCc4cccs4)c23)cc1 | n | n | 43.2 | n
SMILES | FBW7 activator | MITF inh | TEAD-YAP inh | GPR151 activ
CC[n+]1c(C)sc2ccc(C)cc21 | n | n | n | n
COc1ccc(NS(=O)(=O)c2cc(C(=O)Nc3ccccc3)ccc2OC)cc1 | n | n | n | n
C/C(CC(=O)Nc1cccc(C(F)(F)F)c1)=N\NC(=O)c1ccc2ccccc2c1 | n | n | 51.5 | n
Cc1cc(Nc2ccc(N3CCOCC3)cc2)nc(Nc2ccccc2)n1 | n | n | 66.1 | n
CC(=N/O)/C(C)=N\NC(=O)c1ccccn1 | n | n | 44.6 | n
Cc1cc(OCC(=O)Nc2ccccn2)ccc1Cl | n | n | 63.5 | n
Cc1nc2ncccn2c1-c1csc(Nc2cccc(Cl)c2C)n1 | n | n | 38 | n
CN(C)c1ccc(N2C(=O)CSC2=S)cc1 | n | 54 | n | n
COc1ccc(CSc2n[nH]c(C)n2)cc1Br | n | n | 34.4 | n
C=CCNCCOCCOc1ccccc1C(C)CC (centres undefined) | n | n | n | n
CC(C)N(CCNc1nc(Nc2cccnc2)nc2c1ncn2-c1ccsc1)C(C)C | n | n | 35.0 | n
COc1ccccc1C(=O)NCCCCCC(=O)NN | n | n | n | n
Cc1cc(C)cc(-n2sc3c(c2=S)-c2ccc(C)cc2NC3(C)C)c1 | n | n | n | n
COc1ccc(CN2CCN(C3CCN(Cc4ccccc4)CC3)CC2)c(OC)c1 | n | n | n | n
COC(=O)c1nc2n(n1)C(c1ccccc1)C(C(=O)Nc1ccccc1OC)=C(C)N2 (centres undefined) | n | n | n | n
CCCNc1cc(-c2cccs2)ncn1 | n | n | n | n
CNc1nc(-c2ccccc2O)nc(-c2ccccc2O)n1 | n | n | n | n
Cc1ccccc1N=CC1=C(O)c2ccccc2C1=O | n | n | 87 | n
COc1ccc2ccccc2c1/C=C/[N+](=O)[O-] | n | n | 49.3 | n
COc1cc(C2C=C(c3cccs3)Nc3ncnn32)cc(OC)c1OC (centres undefined) | n | n | 65.2 | n
CCOC(=O)c1c(Cl)nc(Cl)c(Cl)c1Nc1ccc(OC)cc1 | n | n | 47 | n
CC1CCN(Cc2cc(Cl)c(O)c3ncccc23)CC1 | n | 98.1 | 84.8 | n
CCCN1CCC2(CC1)NC(=O)N(CC(=O)NCCc1ccc(OC)c(OC)c1)C2=O | 2.7 | n | n | n
O=[N+]([O-])c1cc(/C=N\Nc2nccs2)ccc1O | n | 95 | n | n
Cc1cc2c(s1)c1cnn(Cc3cccnc3)c(=O)c1n2C | n | n | n | n
SMILES | FBW7 activator | MITF inh | TEAD-YAP inh | GPR151 activ
COc1ccc(N(CCCN2C(=O)c3cccc4cccc(c34)C2=O)C(=O)c2cc(Cl)cc(Cl)c2)cc1 | n | n | n | n
CC(Oc1ccc(Br)cc1)C(=O)O/N=C(\N)c1ccc([N+](=O)[O-])cc1 (centres undefined) | n | n | n | n
COc1cc(O)c(C)c(O)c1 | n | n | n | n
O=C(CSc1nc(=O)n(CCCO)c2c1CCCC2)N1CCN(c2ccccc2)CC1 | n | n | n | n
CCOC(=O)C1=C(C)NC2=C(C(=O)C(C(=O)OC)C(C)C2)C1c1ccc(Cl)c(Cl)c1 (centres undefined) | n | n | n | n
CCOC(=O)c1c(Cl)nc(Cl)c(Cl)c1Nc1ccc(OC(F)(F)F)cc1 | n | n | 51 | n
Cc1ccc(N=c2c([N+](=O)[O-])nn(-c3ccc4c(c3)OCCO4)n2O)c(Cl)c1 | n | n | 47 | n
O=c1[nH]c(=O)n(-c2cccc(Cl)c2)c(O)c1C=Nc1ccccc1Cl | n | n | n | n
COC(=O)C1=C(C)N(Cc2cccnc2)C(=O)/C1=C\c1ccco1 | n | n | n | n
NS(=O)(=O)c1ncn(Cc2ccccc2)n1 | n | n | n | n
CN(C)c1ccc(-c2cnc3ccc(NCc4ccc5c(c4)OCO5)nn23)cc1 | n | n | 54.6 | n
O=C(NCCN1CCCCCC1)c1cc(-c2ccc(Cl)cc2)n[nH]1 | n | n | n | n
Oc1ccc(C=Nc2ccccc2)c(O)c1O | n | 84.9 | n | n
